The values below come from PubChem BioAssay (EPA / NIEHS).

The structures appear in SMILES notation. Activity calls are given as the source filed them. How the source made its calls: active means hit-call score of the fitted dose curve at least 0.9, where 1 is the maximum; inactive means score below 0.9.

This assay can be described thus: ATG_AP_1_CIS: Attagene CIS-FACTORIAL HepG2 Assay for human Activator Protein 1 (AP-1) (AID 2282931). The settings on record: HepG2 Attagene cis-factorial AP-1 reporter mRNA; actives raise or lower the signal. Here is the method: ATG_CIS is a cell-based, multiplexed-readout assay that uses HepG2, a human liver cell line, with measurements taken at 24 hours after chemical dosing in a 24-well plate.ATG_AP_1_CIS is one of 52 assay component(s) measured or calculated from the ATG_CIS assay. It is designed to make measurements of mRNA induction, a form of inducible reporter, as detected with fluorescence intensity signals by Reverse transcription polymerase chain reaction (RT-PCR) and Capillary electrophoresis technology.Data from the assay component ATG_AP_1_CIS was analyzed into 1 assay endpoint. This assay endpoint, ATG_AP_1_CIS, was analyzed with bidirectional fitting relative to DMSO as the negative control and baseline of activity. Using a type of inducible reporter, measures of mRNA for gain or loss-of-signal activity can be used to understand the reporter gene at the transcription factor-level as they relate to the gene FOS and JUN. Furthermore, this assay endpoint can be referred to as a primary readout, because this assay has produced multiple assay endpoints where this one serves a reporter gene function. To generalize the intended target to other relatable targets, this assay endpoint is annotated to the dna binding intended target family, where the subfamily is basic leucine zipper.
Human liver HepG2 cells are transiently transfected with multiple reporter transcription units (MRTUs) in 6-well plates using FuGene 6 reagent (Roche; 3 ml FuGene/1 mg DNA). The MRTU constructs are regulated by a cis-regulating element (promoter). […] A major difference between the CIS and TRANS system is that in CIS activities of endogenous TFs are measured, whereas the TRANS assay evaluates changes in activities of exogenous, chimeric NR-Gal4 proteins. […] At the end of 24 hour incubation, total RNA was isolated using TriZol reagent (Invitrogen). The isolated RNA is then reverse-transcribed using oligo(dT) primer and Mo-MLV reverse transcriptase (Invitrogen) with DNAse I (Ambion) treatment for 30 min. The one-tenth of the produced cDNA was amplified by PCR using Taq DNA polymerase (Invitrogen) and two reporter sequence-specific primers. The PCR products were fluorescently labeled by primer extension with 6-arboxyfluorescein (6-FAM) 5'-labeled reporter sequence-specific primer (2 min at 95 C, 20 s at 68 C and 10 min at 72 C) and these products were digested with 5U of HpaI (New England Biolabs) for 2h at 37 C. The fragments were purified using Qiaquick PCR columns (Qiagen), analyzed on an ABI 3130xL genetic analyzer (Applied Biosystems) with peak positions identified by using a set of X-rhodamine (ROX)-labeled MapMarker1000 molecular weight standards (BioVentures). The raw capillary electrophoresis data was processed using Attagraph software (Attagene).
As to `O=C(C=Cc1ccccc1)OCCCc1ccccc1`, the compound was called inactive.
With `N=C1N=C(N)c2ccccc21`, the call was inactive.
As for `CC(=O)CCC=C(C)CCC=C(C)C`, the result was inactive.
A word on the AC50: it is the concentration at which the activity in the assay is half-maximal. As to `CC(=O)OCC=C(C)CCC=C(C)CCC=C(C)C`, the AC50 is 48.1 µM (active).
On to `COc1ccccc1O`, for which the result was inactive.
Regarding `Cc1ccncc1`, the compound was called inactive.
On the same count and under the same terms, the value for `O=C1OC2(c3ccc(O)cc3Oc3cc(O)ccc32)c2ccccc21` was “inactive”; that for `CC1(C)[C@H](C=C(Cl)Cl)[C@H]1C(=O)OCc1cccc(Oc2ccccc2)c1` was “inactive”.
Same read-out and setting: the value for `CC(C)(O)CCc1ccccc1` was “inactive”; that for `NS(=O)(=O)c1cc(C(=O)O)c(NCc2ccco2)cc1Cl` was “inactive”.
The same measure, in the same setting: for `CC(CO)(CO)[N+](=O)[O-]` the value was “inactive”.
For the compound `CC12CCC(C1)C(C)(C)C2O` (stereo not given), the compound was classed as inactive.
The same measure, in the same setting: the value for `c1ccc2scnc2c1` was “inactive”; that for `O=[N+]([O-])c1cc(N(CCO)CCO)ccc1NCCO` was “inactive”; that for `Cc1ccc(C(C)(C)O)cc1` was “inactive”.
The same measure, in the same setting: the value for `CN(C)c1ccc(C=O)cc1` was “inactive”; that for `CCCCC/C=C\C=C\C(=O)OCC` was “inactive”.
In the case of `Cc1cccc(C)c1`, the compound was classed as inactive.
Same read-out and setting: the value for `CCCCCCCCCCCCOC(C)=O` was “inactive”; that for `CC1=CCC(=C(C)C)CC1` was “inactive”; that for `CCOc1ccc(NC(C)=O)cc1` was “inactive”.
Same read-out and setting: for `CCCCOCCOCCO` the value was “inactive”; for `O=S(=O)(O)c1cc(S(=O)(=O)O)c2c(N=Nc3ccccc3)c(O)ccc2c1`, “inactive”; for `CC(=O)c1ccc2ccccc2c1`, “inactive”.
On the same count and under the same terms, the value for `c1ccc(Cc2ccccc2)cc1` was “inactive”.
Regarding `CCCCCCCCCOS(=O)(=O)O`, the outcome was inactive.
Same read-out and setting: for `CCCCOCCOC(=O)c1ccccc1C(=O)OCCOCCCC` the value was “inactive”.
`CC(=O)CC(C)(C)C1CCCCC1`: the result was inactive.
For `CC(C)(C)c1cccc(O)c1`, the outcome was inactive.
Still for that read-out and setting: the value for `CC1=CC(O)CC(C)(C)C1` (stereo not given) was “inactive”.
On the same count and under the same terms, for `CCOC(=O)CC1(C)OCC(C)O1` (stereo not given) the value was “inactive”.
Same read-out and setting: the value for `CC(C)CCOC(=O)CC(C)C` was “inactive”.
For the compound `O=c1cc(-c2ccc(O)cc2)oc2cc(O)cc(O)c12`, the AC50 is 64.3 µM (active).
With `CCCCCCCCOC(=O)c1ccc(O)cc1`, the compound was called inactive.
Take `OC[C@@H](O)[C@H](O)[C@@H](O)[C@@H](O)CO`: the call was inactive.
Take `OCCCO`: the call was inactive.
On the same count and under the same terms, for `CCCCCCCC(=O)N(C)C` the value was “inactive”.
For the compound `Cc1ccccc1S`, the AC50 is 36.6 µM (active).
Consider `CCc1cccc(O)c1`, for which the compound was classed as inactive.
As to `O=C(OCc1ccccc1)c1ccccc1O`, the AC50 was 111 µM (active).
